Source: PubChem
HT1080 IDH1KD tx: kills HT-1080 cells with IDH1 knockdown | Potency, µM (doses to about 46.1 µM), for inactives: at the top dose activity, negative = toxicity, most hits filed as cytotoxic | AID 686971 | 360,000 tested, 2% active | HT-1080 IDH1 knockdown viability, ATP luminescence, 48 h;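 note: 0% = DMSO wells and -100% = cell-free medium wells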
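After a 2 h attachment period, IDH1KD HT-1080 cells took pin-transferred compound for 48 h at 37 °C; ATP-based luminescence after 10 min room-temperature reagent incubation reported viability.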
HT1080-NT tox: kills 2HG-producing HT-1080-NT fibrosarcoma cells. HT-1080-NT fibrosarcoma viability, CellTiter-Glo ATP luminescence, 48 h. Potency, µM (doses to about 46.1 µM), for the others: at the top dose activity, negative = less viability, hits mostly cytotoxic. 360,000 tested, 1.6% active;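 note: NT is the 2HG producing partner of a matched IDH1 knockdown line; 0% = DMSO-treated cells and -100% = media-only wells without cells; nearly all actives have a fitted effect of over 55% in size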
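750 cells/well, RPMI + 5% FBS; 2 h settle, compound pin-transfer, 48 h at 37 degrees C. CellTiter-Glo 10 min RT, luminescence. Normalized to DMSO and media-only wells.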
KB-V1 MDR tox: KB-V1 MDR subline cytotoxicity; KB-V1 MDR cells viability, CellTiter-Glo, 72 h; Potency, µM (doses to about 46.1 µM), hits mostly cytotoxic; 400,000 tested, 3.4% active; AID 1347076; note: % is set by controls: 0 for no effect and ±100 for the full control effect; nearly all actives have a fitted effect of over 60% in size
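In this primary screen, KB-V1 cells overexpressing P-gp are incubated with library compounds (lowest to highest concentration) for 72 h at 37 degrees C before a luminescent ATP viability read.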
KB-3-1 tox: kills parental KB-3-1 adenocarcinoma cells; KB-3-1 viability, CellTiter-Glo ATP luminescence, 72 h; 400,000 tested, 1.4% active; Potency, µM (titrated, usually from 46.1 µM), hits mostly cytotoxic; note: % is set by controls: 0 for no effect and ±100 for the full control effect; nearly all actives have a fitted effect of over 60% in size
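Parental KB-3-1 viability, qHTS format: 72 h compound exposure, 37 °C; CellTiter-Glo; media-only wells and DMSO plates as controls; concentration-effect fits on corrected data.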
SW480 rereplic: induces DNA re-replication in SW480 colon adenocarcinoma cells; SW480 DNA re-replication, Hoechst DNA content imaging, 48 h; Potency, µM (top dose mostly 46.1 µM), for inactives: top-dose re-replication activation, usual class: activators; 340,000 tested, 1.8% active; note: % of control where 0% means no effect; nearly all actives have a fitted effect of over 55% in size
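Treated cells incubate 48 hr (37 C, 5% CO2), are stained 40 min with Hoechst, and nuclear fluorescence is enumerated; a rise in nuclei with high DNA signal marks re-replication.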
MCF10A rereplic: DNA re-replication induction in MCF 10a cells; MCF 10A DNA re-replication, Hoechst nuclear intensity, 48 h; Potency, µM (top dose mostly 46.1 µM), inactives show top-dose activity, positive = re-replication, most hits filed as activators; 350,000 tested, 2.9% active; AID 624296; note: % of control where 0% means no effect; nearly all actives have a fitted effect of over 50% in size
* hit, by the source's call; i = inactive; ? = inconclusive; · = no result shown; ! = not active in a repeat; [ ] = remark or other dose. Rows were chosen to be rich in hits. Some 7.9% of all compounds tested hit in one or more screens of this group. Calls come from the whole dose curve; as a rule, active = well fitted curve in the direction sought with a large enough effect; inconclusive = small, poorly fitted or top-dose-only effect, or another doubt; inactive = no such curve, though single readings can be large; an effect the other way counts as inactive or inconclusive. Potency is the fitted concentration of half-maximal effect.

SMILES	HT1080 IDH1KD tx	HT1080-NT tox	KB-V1 MDR tox	KB-3-1 tox	SW480 rereplic	MCF10A rereplic
Cc1ccc(NC(=O)CSc2ccccc2NC(=O)c2ccccc2)cc1Cl	?	-24.0%	?	i	5.1%	20.6µM*
COC(=O)/C(=C1/Oc2cc(C)oc(=O)c2S1)C(F)(F)F	14.6µM*	-17.1%	i	i	11.6µM*	5.8µM*
COc1cc(S(=O)(=O)N2CCN(c3ccccc3)CC2)ccc1Cl	12.3%	1.5%	23.1µM*	i	6.3%	6.9%
COc1ccc(/C=C/C(=O)c2ccccc2)c(OC)c1	?	?	?	i	?	-1.2%
CC(Nc1ncnc2sccc12)c1ccccc1 (stereo unspecified)	-23.0%	10.3µM*	i	?	-3.1%	7.4%
N#CC1=C(N)NC(=S)C(C(N)=O)C1c1ccc(Cl)cc1Cl (stereo unspecified)	?	?	?	i	16.4µM*	14.6µM*
COc1ccc(OC)c(CCNC(=O)c2cnn(-c3ccccc3Cl)c2C2CCN(C(=O)OC(C)(C)C)CC2)c1	·	·	i	i	·	·
Cc1ccccc1NS(=O)(=O)c1cc(C(=O)N2CCc3ccccc3C2)ccc1C	-4.2%	-13.9%	7.31µM*	i	-0.7%	?
CC1(CCc2ccccc2)NC(=O)N(CC(=O)O)C1=O (stereo unspecified)	9.0%	7.3%	i	i	0.7%	21.2%
O=C(NCC(=O)N1CCCC(C(F)(F)F)C1)c1ccc2ccccc2c1 (stereo unspecified)	-2.2%	0.7%	i	i	18.4µM*	7.5%
COc1ccc(C(=O)/C=C/C(=O)N(CC(=O)NC2CCCCC2)Cc2ccc(F)cc2)c(O)c1	-24.6%	-19.0%	16.4µM*	?	?	?
CCCc1nc(-c2ccc(-c3ccc(F)cc3)cc2)no1	6.4%	12.2%	20.6µM*	i	-3.9%	-0.5%
CCc1cccc(NC(=O)C2CCN(S(=O)(=O)c3c(C)noc3C)CC2)c1	-5.1%	-16.7%	i	i	-6.8%	-2.0%
CCOc1ccc(C(=O)OCC(=O)c2c(N)n(C)c(=O)n(C)c2=O)cc1OCC	-1.3%	-1.4%	i	i	-2.0%	6.0%
COc1cc(-c2noc(C)c2C(=O)NCCc2c[nH]c3ccccc23)cc(OC)c1OC	-12.7%	-1.4%	?	i	-4.2%	?
CCN(CC)CCN1C(=O)C2C(C(=O)Nc3cccc(SC)c3)C3C=CC2(O3)C1C(=O)NC1CCCC(C)C1C (stereo unspecified)	-24.8%	-15.2%	?	i	18.4µM*	11.8%
Cc1ccc(-c2csc(NC(=O)C[n+]3cc(-c4ccccc4)n4c3CCC4)n2)cc1	?	-22.9%	i	?	?	11.0%
CC(C)(C)n1nnnc1C(c1cccs1)N(Cc1ccccc1)Cc1cccnc1 (stereo unspecified)	6.9%	8.2%	?	?	-2.5%[9.22 µM]	4.9%
COc1ccccc1C1C(C#N)=C(N)Oc2c1oc(CO)cc2=O (stereo unspecified)	16.2%	21.0%	i	i	-25.7%[1.84 µM]	-20.8%
COc1ccccc1-c1ncn(Cc2cccc(-c3ccccc3)c2)c1CC(C)C	?	18.4µM*	16.4µM*	?	·	·
Cc1cc(C)c2oc(-c3ccc(C)c(NC(=S)NC(=O)c4cccs4)c3)nc2c1	-3.9%	-2.0%	i	i	-2.8%	9.2µM*
CCc1ccc(N2CC(C(=O)Nc3ccc(OC)c(S(=O)(=O)N4CCOCC4)c3)CC2=O)cc1 (stereo unspecified)	0.4%	-1.3%	i	i	·	·
Cc1cc(Br)cn2c(Cc3cccc(Cl)c3)c(-c3ccco3)nc12	?	?	i	?	·	·
Cc1cc(C)cc(C(=O)NC(CC(N)=O)c2ccc(N3CCC(Cc4ccccc4)CC3)c([N+](=O)[O-])c2)c1 (stereo unspecified)	-4.1%	-1.9%	i	i	-2.7%	0.2%
CCC(CC)NC(=O)CON=C1c2ccccc2-c2ccccc21	-22.0%	-28.4%	23.1µM*	i	-153.2%	1.6%
O=C(CN1CCN(S(=O)(=O)c2ccc(F)cc2)CC1)Nc1ccc(Cl)c(C(F)(F)F)c1	-13.3%[9.24 µM]	?	16.4µM*	?	?	?
